Test results reported in PubChem BioAssay AID624490 (Broad Institute, 2012).
Measured potencies and affinities stand elsewhere. Active and inactive are the calls of the source.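 How the source made its calls: active means compounds whose fitted half-maximal drop in cell ATP occurs at no more than twice the top tested dose; inconclusive means flat moderate signal drop, or unreliable curve fit; inactive means the rest.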

Assay: viability loss in MITF-independent A375 cells – cell-based, CellTiter-Glo luminescence, dry powder, set 7, counter-screen for MITF inhibitor project, dose response (AID 624490)
Conditions: ATP luminescence (CellTiter-Glo), 24 h; series mostly up to 35 µM

Structure (SMILES)	outcome
NC1=C(NS(=O)(=O)c2ccc(Br)s2)C(=O)c2ccccc2C1=O	inactive
O=C1C(Nc2ccccc2)=C(c2ccccc2)C(=O)c2ccccc21	inactive
NC1=C(NS(=O)(=O)c2ccc(Br)cc2)C(=O)c2ccccc2C1=O	inactive
